The values below come from the antibiotic and cytotoxicity screens of Wong et al. (2023).

Molecules are shown by their SMILES. Hit rate of the full screen: of about 39,000 compounds, about 3,300 (8.5%) were called active. The list comes from a sample in which actives are over-represented; it also holds similar structures and randomly drawn compounds.

The subject of the test is HepG2. Description: cytotoxicity call (relative viability < 0.9). The settings on record: 10 µM.
In the case of `C[C@H]1CN([C@@H](C)CO)C(=O)c2cc(NS(=O)(=O)c3cn(C)cn3)ccc2O[C@H]1CN(C)S(=O)(=O)c1ccccc1`, the cytotoxicity call was “inactive”.
Regarding `C[C@@H]1CCCCO[C@H](CN(C)C(=O)NC2CCCCC2)[C@@H](C)CN([C@@H](C)CO)C(=O)c2cc(NC(=O)Nc3ccc(C(F)(F)F)cc3)ccc2O1`, the cytotoxicity call is “inactive”.
As to `CC(=O)Nc1cc2c(cc1N)OCCO2`, the cytotoxicity call was “inactive”.
Take `C[C@@H]1CCCCO[C@@H](CN(C)Cc2ccncc2)[C@H](C)CN([C@H](C)CO)C(=O)c2cc(NC(=O)Nc3ccc4c(c3)OCO4)ccc2O1`: the cytotoxicity call was “inactive”.
The value for `C[C@@H]1CCCCO[C@@H](CN(C)C(=O)Nc2ccc(F)cc2)[C@H](C)CN([C@@H](C)CO)C(=O)c2cc(NS(=O)(=O)c3ccc(Cl)cc3)ccc2O1` was “inactive”.
In the case of `CO[C@H]1/C=C\O[C@@]2(C)Oc3c(C)c(O)c4c(c3C2=O)[C@]2(C=C(NC(=O)/C(C)=C\C=C/[C@@H](C)[C@@H](O)[C@@H](C)[C@@H](O)[C@@H](C)[C@@H](OC(C)=O)[C@@H]1C)C4=O)OCC(=O)O2`, the cytotoxicity call was “inactive”.
As for `CC(C)NC(=O)Nc1ccc2c(c1)CC(=O)N([C@@H](C)CO)C[C@H](C)[C@@H](CN(C)Cc1ccc(-c3ccccc3)cc1)O2`, the cytotoxicity call is “active”.
Take `Cc1cccnc1[C@@H](NC(=O)C1CCN(CCOc2ccc(Cl)cc2Cl)CC1)c1ccc(F)cc1`: the cytotoxicity call is “inactive”.
For the compound `C[C@@H]1CN([C@H](C)CO)C(=O)c2cccc(NC(=O)C3CCOCC3)c2O[C@@H]1CN(C)S(=O)(=O)c1ccccc1`, the cytotoxicity call is “inactive”.
The value for `Nc1ccn([C@@H]2C[C@@H](O)[C@H](CO)O2)c(=O)n1` was “inactive”; that for `COc1ccc([Si](C)(C)[C@@H]2[C@@H](CC(=O)N3Cc4ccccc4C[C@H]3CO)O[C@]3(C(=O)N(Cc4ccc(N5CCOC5=O)cc4)c4ccccc43)[C@H]2C)cc1` was “inactive”; that for `Cc1ccc(S(=O)(=O)Nc2ccc3c(c2)C(=O)N([C@H](C)CO)C[C@H](C)[C@H](CN(C)C(=O)Cc2ccccc2)OCCCC[C@H](C)O3)cc1` was “inactive”.
Then `C[C@H]1CN([C@@H](C)CO)C(=O)c2cccc(NC(=O)c3ccncc3)c2O[C@H]1CN(C)Cc1ccc(C(=O)O)cc1`, with “inactive”; and `Cc1noc(C)c1NC(=O)Nc1ccc2c(c1)CC(=O)N([C@H](C)CO)C[C@@H](C)[C@@H](CN(C)Cc1ccc(-c3ccccc3)cc1)O2`, with “inactive”.
In the case of `C[C@@H]1CCCCO[C@@H](CN(C)Cc2ccc3c(c2)OCO3)[C@@H](C)CN([C@@H](C)CO)C(=O)c2cc(NS(=O)(=O)c3cccs3)ccc2O1`, the cytotoxicity call is “inactive”.
For `C1CCC(C(CC2CCCCN2)C2CCCCC2)CC1.O=C(O)C=CC(=O)O` (stereo not given), the cytotoxicity call is “active”.
The value for `COCC#Cc1ccc2c(c1)O[C@@H](CN(C)C(=O)c1ccccc1F)[C@@H](C)CN([C@@H](C)CO)S2(=O)=O` was “inactive”; that for `C[C@@H]1CCCCO[C@H](CN(C)C(=O)Nc2ccc3c(c2)OCO3)[C@@H](C)CN([C@@H](C)CO)C(=O)c2cc(NS(=O)(=O)c3ccccc3)ccc2O1` was “inactive”; that for `C[C@@H]1CN([C@@H](C)CO)S(=O)(=O)c2ccc(C#Cc3ccccc3F)cc2O[C@@H]1CN(C)C(=O)Cc1cccnc1` was “active”.
Regarding `C[C@H]1CN([C@@H](C)CO)C(=O)c2cc(NS(=O)(=O)c3cccs3)ccc2O[C@H]1CN(C)Cc1ccncc1`, the cytotoxicity call was “inactive”.
On to `COCCCNC(=O)C[C@H]1SC(=N)NC1=O`, for which the cytotoxicity call is “inactive”.
With `C[C@@H]1CCCCO[C@H](CN(C)CC2CCCCC2)[C@H](C)CN([C@H](C)CO)C(=O)c2cc(NC(=O)c3ccncc3)ccc2O1`, the cytotoxicity call is “inactive”.
Take `C[C@@H]1CN([C@H](C)CO)C(=O)Cc2cc(NC(=O)Nc3ccc(C(F)(F)F)cc3)ccc2O[C@H]1CN(C)C(=O)Nc1ccccc1`: the cytotoxicity call was “inactive”.
For the compound `C=CCC[C@H](Cc1ccc(F)cc1)C(=O)O[C@@H](CNC(=O)[C@@H](CC=C)CC(=O)N(CCO)Cc1ccccc1)c1ccccc1`, the cytotoxicity call was “active”.
`CC(O)(P(=O)(O)O)P(=O)(O)O`: the cytotoxicity call is “inactive”.
The value for `C[C@@H]1CN([C@@H](C)CO)C(=O)c2cc(NC(=O)Cc3cn(C)c4ccccc34)ccc2O[C@@H]1CN(C)Cc1ccc(-c2ccccc2)cc1` was “active”.
As to `C[N+](C)(C)C[C@H](O)CC(=O)O`, the cytotoxicity call is “inactive”.
Regarding `CC(=O)N1CCC[C@H](C(=O)O)C1`, the cytotoxicity call was “inactive”.
Consider `COc1ccc(C(=O)c2ccccc2O)c(O)c1`, for which the cytotoxicity call is “inactive”.
For the compound `C[C@@H]1CN([C@H](C)CO)C(=O)c2cccc(NS(=O)(=O)c3cn(C)cn3)c2O[C@@H]1CN(C)S(C)(=O)=O`, the cytotoxicity call is “inactive”.
Take `C[C@@H]1CCCCO[C@H](CN(C)Cc2ccc(C(F)(F)F)cc2)[C@H](C)CN([C@H](C)CO)C(=O)c2cc(NC(=O)Nc3ccc4c(c3)OCO4)ccc2O1`: the cytotoxicity call is “active”.
`O=C(O)CCC(=O)N1CC(=O)Nc2ccccc21`: the cytotoxicity call is “inactive”.
As for `C[C@H](CO)N1C[C@H](C)[C@H](CN(C)C(=O)Nc2ccc(C(F)(F)F)cc2)OCCCC[C@H](C)Oc2ccc(NS(=O)(=O)c3ccccc3)cc2C1=O`, the cytotoxicity call is “inactive”.
For `COc1ccccc1-c1cccc(-c2nc(C(=O)Nc3nccs3)cc3c2[C@@H](CCO)N(C(=O)CC2CC2)C3)c1`, the cytotoxicity call is “active”.
Regarding `C[C@H](CO)N1C[C@H](C)[C@H](CN(C)S(=O)(=O)c2ccc(Cl)cc2)Oc2ccc(NC(=O)C3CC3)cc2CC1=O`, the cytotoxicity call was “inactive”.
`COc1ccc(NC(=O)Nc2cccc3c2O[C@@H](CN(C)Cc2ccc(C(F)(F)F)cc2)[C@@H](C)CN([C@@H](C)CO)C3=O)cc1`: the cytotoxicity call was “inactive”.
The value for `COc1ccc(S(=O)(=O)N(C)C[C@@H]2OCCCC[C@@H](C)Oc3ccc(NS(=O)(=O)c4ccc(Cl)cc4)cc3C(=O)N([C@H](C)CO)C[C@H]2C)cc1` was “active”.
As to `C[C@@H]1CN([C@H](C)CO)C(=O)Cc2cc(NC(=O)C3CCCCC3)ccc2O[C@H]1CN(C)S(C)(=O)=O`, the cytotoxicity call was “inactive”.
Take `C[C@H]1CN([C@@H](C)CO)C(=O)Cc2cc(NC(=O)Nc3ccc(C(F)(F)F)cc3)ccc2O[C@H]1CN(C)C(=O)Nc1ccc(C(F)(F)F)cc1`: the cytotoxicity call is “active”.
Regarding `Cc1noc(C)c1NC(=O)N(C)C[C@@H]1Oc2ccc(NC(=O)Cn3cnnn3)cc2C(=O)N([C@@H](C)CO)C[C@H]1C`, the cytotoxicity call is “inactive”.
Then `COc1ccc([C@H]([C@H](Cc2ccccc2)OC(C)=O)N(C[C@H](/C=C/c2ccccc2)CC(=O)N(C)C)[C@@H](Cc2ccccc2)C(OC)OC)cc1`, with “active”.
As to `C[C@@H]1CC[C@@]2(OC1)O[C@H]1C[C@H]3[C@H]4C[C@@H](O)[C@H]5C[C@@H](O[C@@H]6O[C@H](CO)[C@H](O[C@@H]7O[C@H](CO)[C@@H](O)[C@H](O[C@@H]8OC[C@@H](O)[C@H](O)[C@H]8O)[C@H]7O[C@@H]7O[C@H](CO)[C@@H](O)[C@H](O)[C@H]7O)[C@H](O)[C@H]6O)CC[C@]5(C)[C@@H]4CC[C@]3(C)[C@H]1[C@@H]2C`, the cytotoxicity call is “active”.
For the compound `C[C@@H]1CN([C@H](C)CO)C(=O)c2c(c3ccccc3n2C)-c2ccccc2CO[C@@H]1CN(C)C(=O)Nc1ccc(F)cc1`, the cytotoxicity call was “inactive”.
Regarding `C[C@@H]1CN([C@@H](C)CO)C(=O)c2cc(NS(=O)(=O)c3ccc(F)cc3)ccc2O[C@@H](C)CCCCO[C@@H]1CN(C)C(=O)Cc1ccccc1`, the cytotoxicity call was “inactive”.
Then `Cc1ccc(S(=O)(=O)N(C)C[C@@H]2OCCCC[C@@H](C)Oc3ccc(NC(=O)Nc4ccc(C(F)(F)F)cc4)cc3C(=O)N([C@@H](C)CO)C[C@@H]2C)cc1`, with “inactive”; and `O=C(Cc1ccccn1)NCC[C@H]1CC[C@H](NC(=O)CN2CCOCC2)[C@H](CO)O1`, with “inactive”; and `Cc1ccc(S(=O)(=O)Nc2ccc3c(c2)C(=O)N([C@H](C)CO)C[C@@H](C)[C@H](CN(C)C(=O)C2CCCCC2)OCCCC[C@@H](C)O3)cc1`, with “inactive”.
In the case of `CC(=O)N[C@@H](Cc1cccc(F)c1)C(=O)O`, the cytotoxicity call is “inactive”.
Consider `COc1ccc(S(=O)(=O)N(C)C[C@@H]2OCCCC[C@H](C)Oc3ccc(NS(=O)(=O)c4ccc(Cl)cc4)cc3C(=O)N([C@@H](C)CO)C[C@@H]2C)cc1`, for which the cytotoxicity call is “active”.
The value for `O=C(O)c1ccc2[nH]cnc2n1` was “inactive”.
In the case of `C[C@@H]1CCCCO[C@H](CN(C)S(=O)(=O)c2ccc(F)cc2)[C@H](C)CN([C@H](C)CO)C(=O)c2cc(NC(=O)NC3CCCCC3)ccc2O1`, the cytotoxicity call is “inactive”.
`Cc1noc(C)c1NC(=O)Nc1ccc2c(c1)CC(=O)N([C@H](C)CO)C[C@H](C)[C@H](CN(C)CC1CC1)O2`: the cytotoxicity call is “inactive”.
For `CC=NN(C)C=O`, the cytotoxicity call is “inactive”.
Take `C[C@@H]1CCCCO[C@H](CN(C)C(=O)Nc2ccc(F)cc2)[C@@H](C)CN([C@H](C)CO)C(=O)c2cc(NC(=O)c3ccncc3)ccc2O1`: the cytotoxicity call is “inactive”.
As to `COCC(=O)Nc1ccc2c(c1)C(=O)N(C)C[C@H](OC)[C@H](C)CN(C(=O)Cc1cccnc1)[C@H](C)CO2`, the cytotoxicity call was “inactive”.
For `CCS(=O)(=O)NCC[C@H]1CC[C@@H](NS(=O)(=O)c2ccccc2C)[C@H](CO)O1`, the cytotoxicity call is “inactive”.
`O=C(C[C@@H]1CC[C@@H]2[C@H](COC[C@H](O)CN2S(=O)(=O)c2ccc(Cl)cc2)O1)NCCN1CCCCC1`: the cytotoxicity call is “inactive”.
`C[C@@H]1CCCCO[C@H](CN(C)Cc2ccccc2)[C@H](C)CN([C@@H](C)CO)C(=O)c2cc(NC(=O)c3ccncc3)ccc2O1`: the cytotoxicity call was “inactive”.
With `C[C@@H]1CN([C@H](C)CO)C(=O)c2cc(NC(=O)Nc3ccc4c(c3)OCO4)ccc2O[C@@H](C)CCCCO[C@@H]1CN(C)S(=O)(=O)c1ccccc1`, the cytotoxicity call was “inactive”.
Regarding `COCC(=O)Nc1ccc2c(c1)OC[C@@H](C)N(Cc1ccccc1F)C[C@H](C)[C@H](OC)CN(C)C2=O`, the cytotoxicity call was “inactive”.
Regarding `Cc1noc(C)c1S(=O)(=O)Nc1cccc2c1O[C@@H](CN(C)CC1CC1)[C@@H](C)CN([C@H](C)CO)C2=O`, the cytotoxicity call was “inactive”.
For `C[C@@H]1CCCCO[C@@H](CN(C)S(=O)(=O)c2cn(C)cn2)[C@H](C)CN([C@H](C)CO)C(=O)c2cc(NC(=O)Nc3cccc4ccccc34)ccc2O1`, the cytotoxicity call was “inactive”.
`COCCNC(=O)C[C@H]1CC[C@@H]2[C@H](COC[C@@H](O)CN2C(=O)Nc2ccccc2OC)O1`: the cytotoxicity call was “inactive”.
As for `C[C@@H]1CN([C@@H](C)CO)C(=O)c2cc(NC(=O)NC3CCCCC3)ccc2O[C@@H](C)CCCCO[C@@H]1CN(C)S(=O)(=O)c1ccc(F)cc1`, the cytotoxicity call is “inactive”.
Take `C[C@@H]1CCCCO[C@@H](CN(C)C(=O)Nc2ccc(F)cc2)[C@H](C)CN([C@H](C)CO)C(=O)c2cc(NC(=O)Cc3ccccc3)ccc2O1`: the cytotoxicity call was “inactive”.
